Measured values published in PubChem BioAssay AID1159580 (chemical genetic matrix, 2015).
Hit rate of the full screen: of about 5,500 compounds, about 2,000 (36%) were called active. Another 18% or so got no clear call; they are omitted. No stated cut-off is given here; in the data, active means normalized growth mostly below about 0.91 (no sharp cut-off); inconclusive means no clear call, values can overlap the other calls; inactive means mostly above about 0.92. Some of the results follow.

Assay: chemical genetic growth profiling, strain panel (AID 1159580);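 further: tested at 20 µM; growth read once vehicle control cultures reached saturation at 30 °C; 1 = growth at the plate median or of vehicle wells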
Conditions: S. cerevisiae deletion strains, growth OD

Measured: normalized growth

COC(=O)c1c(-c2cc(OC)c(OC)c(OC)c2)c2ccnc(OCc3ncccn3)c2c(=O)n1Cc1ccnc(C)c1
inactive: locus YAL013W, strain DEP1, stronger effect = lower value 1 | locus YAL040C, strain CLN3, stronger effect = lower value 0.889 | locus YCL061C, strain MRC1 (second series), stronger effect = lower value 1.01 | locus YDR363W, strain ESC2, stronger effect = lower value 1.01 | locus YER002W, strain NOP16, stronger effect = lower value 1 | locus YGR078C, strain PAC10, stronger effect = lower value 1.01 | locus YMR263W, strain SAP30, stronger effect = lower value 1.01 | locus YMR307W, strain GAS1, stronger effect = lower value 1.01 | locus YNL153C, strain GIM3, stronger effect = lower value 1.01 | locus YNL175C, strain NOP13, stronger effect = lower value 1 | locus YNL197C, strain WHI3, stronger effect = lower value 0.989 | locus YNL224C, strain SQS1, stronger effect = lower value 0.993 | locus YNL322C, strain KRE1, stronger effect = lower value 1.01 | locus YOR083W, strain WHI5 (second series), stronger effect = lower value 0.999 | locus YPL055C, strain LGE1, stronger effect = lower value 1.01

CC(=O)c1c(O)cc(O)cc1O
inactive: locus YAL021C, strain ccr4, stronger effect = lower value 1.04 | locus YAL026C, strain drs2, stronger effect = lower value 0.987 | locus YAL030W, strain snc1, stronger effect = lower value 0.981 | locus YBL061C, strain skt5, stronger effect = lower value 0.985 | locus YBR009C, strain hhf1, stronger effect = lower value 1.02 | locus YBR023C, strain chs3, stronger effect = lower value 0.995 | locus YBR171W, strain sec66, stronger effect = lower value 0.964 | locus YBR231C, strain swc5, stronger effect = lower value 0.947 | locus YBR279W, strain paf1, stronger effect = lower value 0.991 | locus YCL011C, strain gbp2, stronger effect = lower value 0.978 | locus YCL016C, strain dcc1, stronger effect = lower value 1.03 | locus YCL061C, strain MRC1, stronger effect = lower value 1 | locus YCL069W, strain vba3, stronger effect = lower value 0.949 | locus YCR088W, strain abp1, stronger effect = lower value 0.967 | locus YDL005C, strain med2, stronger effect = lower value 0.97 | locus YDL040C, strain nat1, stronger effect = lower value 0.973 | locus YDR001C, strain nth1, stronger effect = lower value 0.981 | locus YDR069C, strain doa4, stronger effect = lower value 0.937 | locus YDR137W, strain rgp1, stronger effect = lower value 1.01 | locus YDR159W, strain sac3, stronger effect = lower value 0.967 | locus YDR195W, strain ref2 0.914 | locus YDR297W, strain sur2, stronger effect = lower value 0.982 | locus YDR334W, strain swr1, stronger effect = lower value 0.96 | locus YDR335W, strain msn5, stronger effect = lower value 0.973 | locus YDR392W, strain spt3, stronger effect = lower value 0.952 | locus YEL003W, strain gim4, stronger effect = lower value 0.979 | locus YEL037C, strain rad23, stronger effect = lower value 0.974 | locus YEL061C, strain CIN8 (second series), stronger effect = lower value 0.961 | locus YER015W, strain faa2, stronger effect = lower value 0.988 | locus YER016W, strain bim1, stronger effect = lower value 0.972 | locus YER111C, strain swi4, stronger effect = lower value 0.975 | locus YER155C, strain BEM2 (second series), stronger effect = lower value 0.969 | locus YFR010W, strain ubp6, stronger effect = lower value 0.948 | locus YGL167C, strain pmr1, stronger effect = lower value 0.992 | locus YGL173C, strain kem1, stronger effect = lower value 0.993 | locus YGL227W, strain vid30, stronger effect = lower value 0.968 | locus YGL240W, strain doc1, stronger effect = lower value 0.981 | locus YGL253W, strain hxk2, stronger effect = lower value 0.938 | locus YHR013C, strain ard1, stronger effect = lower value 0.985 | locus YHR027C, strain rpn1, stronger effect = lower value 0.997 | locus YHR030C, strain SLT2, stronger effect = lower value 0.986 | locus YHR079C, strain IRE1, stronger effect = lower value 0.974 | locus YHR142W, strain chs7, stronger effect = lower value 0.988 | locus YJL092W, strain hpr5, stronger effect = lower value 0.978 | locus YJL095W, strain BCK1 (second series), stronger effect = lower value 0.981 | locus YJL095W, strain BCK1, stronger effect = lower value 0.992 | locus YJL115W, strain asf1, stronger effect = lower value 0.999 | locus YJL129C, strain trk1, stronger effect = lower value 0.977 | locus YJL154C, strain vps35, stronger effect = lower value 0.973 | locus YJL164C, strain tpk1, stronger effect = lower value 1.02 | locus YJL166W, strain qcr8, stronger effect = lower value 0.989 | locus YJL187C, strain SWE1, stronger effect = lower value 0.99 | locus YJR066W, strain TOR1, stronger effect = lower value 0.952 | locus YKL160W, strain elf1, stronger effect = lower value 1.03 | locus YKR026C, strain gcn3, stronger effect = lower value 0.948 | locus YKR091W, strain srl3, stronger effect = lower value 0.988 | locus YLL001W, strain dnm1, stronger effect = lower value 0.978 | locus YLL026W, stronger effect = lower value 0.998 | locus YLL041C, strain sdh2, stronger effect = lower value 0.983 | locus YLR027C, strain aat2, stronger effect = lower value 0.993 | locus YLR113W, strain HOG1, stronger effect = lower value 0.97 | locus YLR221C, strain rsa3, stronger effect = lower value 0.955 | locus YLR258W, strain gsy2, stronger effect = lower value 0.989 | locus YLR262C, strain YPT6 (second series), stronger effect = lower value 1.06 | locus YLR320W, strain mms22, stronger effect = lower value 0.978 | locus YLR342W, strain FKS1, stronger effect = lower value 0.978 | locus YLR357W, strain rsc2, stronger effect = lower value 0.982 | locus YLR370C, strain arc18, stronger effect = lower value 0.961 | locus YLR384C, strain iki3, stronger effect = lower value 0.973 | locus YML120C, strain ndi1, stronger effect = lower value 0.998 | locus YMR058W, strain fet3, stronger effect = lower value 0.975 | locus YMR125W, strain sto1, stronger effect = lower value 0.958 | locus YMR129W, stronger effect = lower value 0.978 | locus YMR205C, strain PFK2, stronger effect = lower value 1.03 | locus YMR231W, strain pep5, stronger effect = lower value 0.968 | locus YNL071W, strain lat1, stronger effect = lower value 0.984 | locus YNL183C, strain NPR1, stronger effect = lower value 0.938 | locus YNL209W, strain ssb2, stronger effect = lower value 0.997 | locus YNL248C, strain rpa49, stronger effect = lower value 1.01 | locus YNL322C, strain KRE1 (second series), stronger effect = lower value 0.99 | locus YNR049C, strain mso1, stronger effect = lower value 0.978 | locus YOR001W, strain rrp6, stronger effect = lower value 0.922 | locus YOR070C, strain gyp1, stronger effect = lower value 0.988 | locus YOR080W, strain dia2, stronger effect = lower value 0.962 | locus YOR083W, strain WHI5, stronger effect = lower value 1.03 | locus YOR106W, strain vam3, stronger effect = lower value 1.04 | locus YOR231W, strain MKK1, stronger effect = lower value 0.982 | locus YOR265W, strain rbl2, stronger effect = lower value 0.976 | locus YOR270C, strain vph1, stronger effect = lower value 1.01 | locus YOR290C, strain snf2, stronger effect = lower value 1.03 | locus YPL051W, strain arl3, stronger effect = lower value 0.965 | locus YPL078C, strain atp4, stronger effect = lower value 1.03 | locus YPL106C, strain sse1, stronger effect = lower value 0.958 | locus YPL240C, strain hsp82, stronger effect = lower value 0.979 | locus YPL256C, strain CLN2, stronger effect = lower value 0.973
